Experiment [1] has as its target Bromodomain-containing protein 4 (Homo sapiens) (UniProt O60885). The following applies: Compound concentration 20.0 uM, Protein concentration 2.0 uM, Result type QC Liability.
In experiment [2] the target is T1, Transcription intermediary factor 1-alpha (Homo sapiens) (UniProt O15164).
T1 sequence (whole entry): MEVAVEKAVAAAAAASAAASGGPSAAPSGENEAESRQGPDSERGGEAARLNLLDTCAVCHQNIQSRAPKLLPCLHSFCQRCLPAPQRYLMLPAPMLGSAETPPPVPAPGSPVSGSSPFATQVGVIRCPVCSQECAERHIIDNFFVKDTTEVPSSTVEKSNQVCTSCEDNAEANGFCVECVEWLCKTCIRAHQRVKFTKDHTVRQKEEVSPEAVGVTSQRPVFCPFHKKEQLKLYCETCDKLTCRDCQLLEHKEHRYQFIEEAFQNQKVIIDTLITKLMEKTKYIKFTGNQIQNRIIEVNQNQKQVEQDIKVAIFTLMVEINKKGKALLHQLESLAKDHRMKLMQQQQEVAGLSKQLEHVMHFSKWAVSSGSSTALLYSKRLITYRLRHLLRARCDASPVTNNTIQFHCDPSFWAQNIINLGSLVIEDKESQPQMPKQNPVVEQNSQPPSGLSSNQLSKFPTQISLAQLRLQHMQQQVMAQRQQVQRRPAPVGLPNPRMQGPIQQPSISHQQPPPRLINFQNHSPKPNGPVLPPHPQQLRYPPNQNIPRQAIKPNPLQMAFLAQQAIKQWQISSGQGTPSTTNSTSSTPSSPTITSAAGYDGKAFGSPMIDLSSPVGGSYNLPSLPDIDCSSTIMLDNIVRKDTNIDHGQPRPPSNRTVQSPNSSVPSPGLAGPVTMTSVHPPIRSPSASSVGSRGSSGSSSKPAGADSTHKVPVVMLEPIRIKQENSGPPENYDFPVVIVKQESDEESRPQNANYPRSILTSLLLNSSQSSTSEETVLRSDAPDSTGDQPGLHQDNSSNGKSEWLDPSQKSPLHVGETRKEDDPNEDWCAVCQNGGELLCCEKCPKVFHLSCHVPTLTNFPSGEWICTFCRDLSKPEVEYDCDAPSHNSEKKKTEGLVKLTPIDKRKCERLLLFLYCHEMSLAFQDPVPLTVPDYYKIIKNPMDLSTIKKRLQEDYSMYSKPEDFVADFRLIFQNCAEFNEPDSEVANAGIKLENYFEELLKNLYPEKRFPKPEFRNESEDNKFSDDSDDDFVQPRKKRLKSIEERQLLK
Particulars: Compound concentration 20.0 uM, Protein concentration 2.0 uM, Result type QC Liability.

Molecules are shown by their SMILES.

Usually ΔTm stands for the change in melting temperature against a reference sample. `CN1CCN(C(=O)c2ccc(N(C)c3ncc(C(F)(F)F)c(N[C@@H]4CCC[C@@H]4C(N)=O)n3)cc2)CC1`: the ΔTm in experiment [1] was -1.86 °C; in experiment [2] it was 0.25 °C.
In the case of `COc1ccc(CC[C@@H](OC(=O)[C@@H]2CCCCN2C(=O)[C@H](c2cc(OC)c(OC)c(OC)c2)C2CCCCC2)c2cccc(OCCN3CCOCC3)c2)cc1OC`, the results for the ΔTm in experiment [1] and in experiment [2] were -4.68 °C and -1.51 °C, respectively.
`CCOC(=O)c1ccc(CN(Cc2ccc(-c3cccc(S(C)(=O)=O)c3)cc2)S(=O)(=O)c2c(C)cc(C)cc2C)o1`: the figures for the ΔTm in experiment [1] and in experiment [2] were -4.78 °C and 0.5 °C, respectively.
`CC(=O)Nc1cccc(-n2c(=O)n(C3CC3)c(=O)c3c(Nc4ccc(I)cc4F)n(C)c(=O)c(C)c32)c1`: the values for the thermal shift (ΔTm) in experiment [1] and in experiment [2] were -2.35 °C and -2.86 °C, respectively.
As to `CCCS(=O)(=O)N[C@H]1C[C@@H](N(C)c2ncnc3[nH]ccc23)C1`, the ΔTm in experiment [1] was -0.54 °C; in experiment [2], -3.66 °C.
As to `Cc1cnc(Nc2ccc(C(=O)N3CCN(C)CC3)cc2)nc1N[C@@H]1CCC[C@@H]1C(N)=O`, the ΔTm in experiment [1] was -1.32 °C; in experiment [2], -3.2 °C.
Taken in the same sequence, the figures for `Cc1cc(C2CCCNC2)ccc1Nc1ncc(Br)c(NCc2cccc3c2C(C)(C)C(=O)N3)n1` (configuration not stated) were -4.96 °C and -2.52 °C.
Turning to `O=C(O)c1ccc(CN2C[C@@H]3C[C@H]2CN3Cc2ccc(Oc3ccc(-c4ncco4)cc3)cc2)cc1`, the ΔTm in experiment [1] is -2.1 °C; in experiment [2], -1.06 °C.
Turning to `COc1cc(O)c(C(CC(=O)N2C[C@H](C)C[C@H](C)C2)c2ccc3c(c2)OCO3)c(OC)c1` (some centres not stated), the ΔTm in experiment [1] was 0.54 °C; in experiment [2], -3.38 °C.
For the compound `COC1(C#Cc2ccc(Cl)c(-c3ncc4c(n3)-c3sc(NC(C)=O)nc3CC4)c2)CCN(C)CC1`, the ΔTm is -2.24 °C in experiment [1] and -3.35 °C in experiment [2].
Taken in the same sequence, the figures for `COc1cc2ncnc(N[C@H](C)c3ccccc3)c2cc1OC1CCN(S(C)(=O)=O)CC1` were -3.35 °C and -1.88 °C.
